According to PubChem BioAssay (Tox21):
Where “and” joins values, the source holds several entries; their conditions need not be identical. Equal values may be shown once. Records with an inconclusive call do not appear. Calls of active or inactive are those of the source. Unless noted, calls follow the shape of the dose curve; as a rule, active = well fitted curve in the direction sought with a large enough effect in the repeat runs; inconclusive = weak or mixed curves; inactive = no such curve, though single readings can be large; an effect the other way counts as inactive or inconclusive.

How the values were obtained:
[1] = qHTS assay to identify aromatase inhibitors - cell viability counter screen (AID 743084);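 also: cells stimulated with testosterone during compound exposure; nearly all actives have a fitted effect of over 55% in size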; also: potency is read from the fitted curve at half-maximal effect
[2] = molecular target: Aryl hydrocarbon receptor (Homo sapiens) (UniProt P35869); experiment: qHTS assay to identify small molecule that activate the aryl hydrocarbon receptor (AhR) signaling pathway (AID 743085); also: nearly all actives have a fitted effect of over 15% in size; also: potency is read from the fitted curve at half-maximal effect;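 as to activation: HG2L7.5c1 human HepG2 liver cells with stably integrated DRE-driven firefly reporter; series mostly up to about 70 µM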
Method in brief: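 HepG2 cells (HG2L7.5c1) stably carrying a firefly luciferase reporter driven by 20 dioxin responsive elements were exposed to compound for 24 h at 37C after a 5 h settling period; luminescence rise (ONE-Glo) indicated activation.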

[3] = qHTS assay to identify small molecule that activate the aryl hydrocarbon receptor (AhR) signaling pathway - cell viability counter screen (AID 743086);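 also: HepG2 liver cells carrying the AhR DRE luciferase reporter; series mostly up to about 70 µM; nearly all actives have a fitted effect of over 45% in size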
Method in brief: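 Cytotoxicity counter screen: CellTiter-Fluor signal (30 min, 37 C) in 4000 HepG2 cells/well carrying the DRE-luciferase reporter, following 24 h compound exposure at 37 C.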

[4] = molecular target: Peroxisome proliferator-activated receptor gamma (Homo sapiens) (UniProt P37231); experiment: qHTS assay to identify small molecule agonists of the peroxisome proliferator-activated receptor gamma (PPARg) signaling pathway (AID 743094; active = well fitted activation curve with a large enough effect in the signal ratio in the repeat runs, not every such curve was filed as active; the % refers to the signal ratio)
Method in brief: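 HEK293H PPARg-bla cells, 5 h settle at 37C/5% CO2; compound (DMSO) 17 h, 37C; B/G FRET substrate 1 h RT; fluorescence intensity read-out. qHTS format.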

[5] = molecular target: Peroxisome proliferator-activated receptor gamma (Homo sapiens) (UniProt P37231); experiment: qHTS assay to identify small molecule antagonists of the peroxisome proliferator-activated receptor gamma (PPARg) signaling pathway (AID 743191; calls by dose curve; also: nearly all actives have a fitted effect of over 30% in size; also: potency is read from the fitted curve at half-maximal effect; as to ratio activity, negative = inhibition: series mostly up to about 63 µM)
Method in brief: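 Beta-lactamase reporter under UAS control in HEK293H PPARg-bla cells; compound treatment 17 h at 37C. Read-out: fluorescence intensity after 1 h room-temperature incubation with LiveBLAzer B/G FRET substrate.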

[6] = qHTS assay to identify small molecule antagonists of the peroxisome proliferator-activated receptor gamma (PPARg) signaling pathway - cell viability counter screen (AID 743194); also: nearly all actives have a fitted effect of over 55% in size
Method in brief: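 Viability was measured as CellTiter-Glo luminescence in GeneBLAzer PPARg UAS-bla HEK293H cells. These cells had been exposed 17 h at 37 C to compounds together with rosiglitazone at 50 nM final, with the beta-lactamase readout taken in the same wells.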

[7] = qHTS assay for small molecule agonists of the antioxidant response element (ARE) signaling pathway (AID 743202; active = well fitted activation curve with a large enough effect in the signal ratio in the repeat runs, not every such curve was filed as active; the % refers to the signal ratio; also: potency is read from the fitted curve at half-maximal effect)
Method in brief: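 Beta-lactamase reporter activity, read as fluorescence intensity, reflects ARE/Nrf2 pathway induction in HepG2 cells after 16 h compound exposure at 37 C; substrate loading was 2 h at room temperature.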

[8] = qHTS assay for small molecule agonists of the antioxidant response element (ARE) signaling pathway - cell viability counter screen (AID 743203; calls by dose curve; also: nearly all actives have a fitted effect of over 55% in size)
Method in brief: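 Luminescence read-out (CellTiter-Glo, 30 min at room temperature) measured cell viability in the same wells as the ARE beta-lactamase reporter. HepG2 ARE-bla cells were treated with compounds for 16 hrs at 37C/5% CO2.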

[9] = qHTS assay for small molecule activators of the heat shock response signaling pathway - cell viability counter screen (AID 743209); also: nearly all actives have a fitted effect of over 50% in size
Method in brief: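 HSE-bla HeLa; 1500 cells/well; overnight 37 C, 5% CO2; compound 5 h 37 C; LiveBLAzer B/G substrate 2.5 h RT; CellTiter-Glo 30 min RT; luminescence.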

[10] = qHTS assay for small molecule activators of the heat shock response signaling pathway (AID 743210; active = well fitted activation curve with a large enough effect in the signal ratio in the repeat runs, with a control signal flat, not every such curve was filed as active; the % refers to the signal ratio;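 also: HeLa cells with beta-lactamase reporter driven by heat shock elements; series mostly up to about 63 µM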)
Method in brief: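 Fluorescence from a cleaved B/G FRET substrate (2.5 h, room temp) reports HSE-driven beta-lactamase in HeLa cells treated 5 h at 37 C with DMSO-dissolved compounds.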
% is scaled to controls: 0 for no effect and ±100 for the full control effect.

Aryl hydrocarbon receptor (Homo sapiens), sequence (P35869 whole entry, looked up): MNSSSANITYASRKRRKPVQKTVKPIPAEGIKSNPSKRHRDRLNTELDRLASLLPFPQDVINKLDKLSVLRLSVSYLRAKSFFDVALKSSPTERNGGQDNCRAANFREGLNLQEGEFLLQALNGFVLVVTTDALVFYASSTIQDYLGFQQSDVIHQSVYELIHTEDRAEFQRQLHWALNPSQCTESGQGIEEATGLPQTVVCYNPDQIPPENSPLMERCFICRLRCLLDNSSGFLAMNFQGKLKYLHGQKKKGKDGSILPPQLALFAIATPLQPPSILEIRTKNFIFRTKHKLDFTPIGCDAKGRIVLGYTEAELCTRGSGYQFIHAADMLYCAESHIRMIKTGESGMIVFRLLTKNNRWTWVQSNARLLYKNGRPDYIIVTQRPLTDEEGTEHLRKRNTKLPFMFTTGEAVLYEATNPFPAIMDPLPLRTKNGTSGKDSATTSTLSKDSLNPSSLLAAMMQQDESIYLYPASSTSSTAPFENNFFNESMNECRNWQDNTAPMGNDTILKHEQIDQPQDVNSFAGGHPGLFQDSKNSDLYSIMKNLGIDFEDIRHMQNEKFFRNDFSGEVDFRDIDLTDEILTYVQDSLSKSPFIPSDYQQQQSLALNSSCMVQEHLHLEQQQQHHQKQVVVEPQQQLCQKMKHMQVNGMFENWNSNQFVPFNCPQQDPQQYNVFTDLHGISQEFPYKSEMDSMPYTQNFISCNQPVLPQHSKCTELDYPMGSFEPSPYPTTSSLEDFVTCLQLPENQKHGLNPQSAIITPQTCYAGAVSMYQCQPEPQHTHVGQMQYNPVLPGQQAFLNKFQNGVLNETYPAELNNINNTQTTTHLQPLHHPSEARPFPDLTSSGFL
Peroxisome proliferator-activated receptor gamma (Homo sapiens), sequence (P37231 whole entry, looked up): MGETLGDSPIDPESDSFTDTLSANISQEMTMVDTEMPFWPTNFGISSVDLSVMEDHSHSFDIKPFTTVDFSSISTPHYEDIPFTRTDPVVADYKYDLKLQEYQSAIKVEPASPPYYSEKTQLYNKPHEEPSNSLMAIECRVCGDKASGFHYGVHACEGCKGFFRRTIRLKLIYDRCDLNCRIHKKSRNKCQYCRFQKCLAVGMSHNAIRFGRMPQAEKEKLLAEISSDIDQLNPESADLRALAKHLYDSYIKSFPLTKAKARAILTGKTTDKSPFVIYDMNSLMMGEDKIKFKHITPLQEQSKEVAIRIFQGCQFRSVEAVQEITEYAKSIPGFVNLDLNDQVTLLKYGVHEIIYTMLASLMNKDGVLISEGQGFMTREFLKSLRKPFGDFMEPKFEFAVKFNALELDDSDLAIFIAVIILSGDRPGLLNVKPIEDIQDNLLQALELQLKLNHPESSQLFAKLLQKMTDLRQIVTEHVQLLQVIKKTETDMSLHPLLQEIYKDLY

COc1c(N2C[C@@H]3CCCN[C@@H]3C2)c(F)cc2c(=O)c(C(=O)O)cn(C3CC3)c12
inactive: Potency [1] | Potency [2] | Potency [3] | outcome [4] | Potency [5] | outcome [6] | Potency [7] | Potency [8] | outcome [9]

COC(=O)NN
inactive: Potency [1] | Potency [2] | Potency [3] | outcome [4] | Potency [5] | outcome [6] | Potency [7] | Potency [8] | outcome [9] | outcome [10]

CC(C)(C)NCCNC(C)(C)C
inactive: Potency [1] | Potency [2] | Potency [3] | outcome [4] | Potency [5] | outcome [6] | Potency [7] | Potency [8] | outcome [9] | outcome [10]

CCc1ccc(O)c(OC)c1
inactive: Potency [1] | Potency [2] | Potency [3] | outcome [4] | Potency [5] | outcome [6] | Potency [7] | Potency [8] | outcome [9] | outcome [10]

CCn1ccnc1CC1COc2ccccc2O1 (configuration not stated)
inactive: Potency [1] | Potency [2] | Potency [3] | outcome [4] | Potency [5] | outcome [6] | Potency [7] | Potency [8] | outcome [9] | outcome [10]

Cc1c(NC(C)C)c(=O)n(-c2ccccc2)n1C
inactive: Potency [1] | Potency [2] | Potency [3] | outcome [4] | Potency [5] | outcome [6] | Potency [7] | Potency [8] | outcome [9] | outcome [10]

CCC(C)S (configuration not stated)
inactive: activity change, negative = cytotoxicity [1] -1.89% [at 3.79 µM] | activation [2] 2.05% [at 3.79 µM] | viability change, negative = cytotoxic [3] -4.09% [at 3.79 µM] | activation [4] 4.65% [at 3.17 µM] | ratio activity, negative = inhibition [5] 25.6% [at 2.7 µM] | activity change, negative = cytotoxicity [6] -9.73% [at 2.7 µM] | activation [7] 1.05% [at 3.74 µM] | viability change, negative = cytotoxic [8] 9.9% [at 3.74 µM] | activity change, negative = cytotoxicity [9] -3.21% [at 2.7 µM]

Cc1cc2c(cc1S(N)(=O)=O)S(=O)(=O)CCC2
inactive: Potency [1] | Potency [2] | Potency [3] | outcome [4] | Potency [5] | outcome [6] | Potency [7] | Potency [8] | outcome [9] | outcome [10]

CO[Si](CCCOCC1CO1)(OC)OC (configuration not stated)
inactive: Potency [1] | Potency [2] | Potency [3] | outcome [4] | Potency [5] | outcome [6] | Potency [7] | Potency [8] | outcome [9] | outcome [10]

CC1=CC(C)C(C=O)CC1 (configuration not stated)
inactive: Potency [1] | Potency [2] | Potency [3] | outcome [4] | Potency [5] | outcome [6] | Potency [7] | Potency [8] | outcome [9] | outcome [10]

CCCCCCCCCCCCN(CCCCCCCCCCCC)CCCCCCCCCCCC
inactive: Potency [1] | Potency [2] | Potency [3] | outcome [4] | Potency [5] | Potency [7] | Potency [8] | outcome [9]

CCN1CCC[C@H]1CNC(=O)c1cc(S(N)(=O)=O)ccc1OC
inactive: Potency [1] | Potency [2] | Potency [3] | outcome [4] | Potency [5] | outcome [6] | Potency [8] | outcome [9] | outcome [10]

CCOC(C)(C)C
inactive: Potency [1] | Potency [2] | Potency [3] | outcome [4] | Potency [5] | outcome [6] | Potency [8] | outcome [9] | outcome [10]

CC(C(=O)O)c1ccc(CC2CCCC2=O)cc1 (configuration not stated)
inactive: Potency [1] | Potency [2] | Potency [3] | outcome [4] | Potency [5] | outcome [6] | Potency [8] | outcome [9]

NS(=O)(=O)c1ccc(C(=O)O)cc1
inactive: Potency [1] | Potency [2] | Potency [3] | outcome [4] | Potency [5] | outcome [6] | Potency [8] | outcome [9]

O=C(O)c1ccccc1OP(=O)(O)O
inactive: Potency [1] | Potency [2] | Potency [3] | outcome [4] | Potency [5] | outcome [6] | outcome [9] | outcome [10]

CCCCCCCCCCCCCCCCC
inactive: Potency [1] | Potency [2] | Potency [3] | outcome [4] | Potency [5] | outcome [6] | Potency [7] | outcome [9] | outcome [10]

N[C@H](C(=O)O)c1ccc(O)cc1
inactive: Potency [1] | Potency [2] | Potency [3] | outcome [4] | Potency [5] | outcome [6] | Potency [7] | Potency [8] | outcome [10]

CCCN(CCC)CCc1cccc2c1CC(=O)N2
inactive: Potency [1] | Potency [2] | Potency [3] | outcome [4] | Potency [5] | outcome [6] | Potency [8] | outcome [9] | outcome [10]

NC(=O)c1ccc([N+](=O)[O-])cc1
inactive: Potency [1] | Potency [2] | Potency [3] | outcome [4] | Potency [5] | outcome [6] | Potency [8] | outcome [9]

COC(=O)c1cc(C(=O)OC)cc(S(=O)(=O)O)c1
inactive: Potency [1] | Potency [2] | Potency [3] | outcome [4] | Potency [5] | outcome [6] | Potency [8] | outcome [10]

Cn1c(N)c(N=O)c(=O)n(C)c1=O
active: Potency [2] 25.1 µM
inactive: Potency [1] | Potency [3] | outcome [4] | Potency [5] | outcome [6] | Potency [8] | outcome [9]

CCCCCCOC(=O)CCCCC(=O)OCCCCCC
inactive: Potency [1] | Potency [2] | Potency [3] | outcome [4] | Potency [5] | outcome [6] | Potency [8] | outcome [9]

Cn1cc(S(C)=O)c(=O)c2ccc(F)cc21 (configuration not stated)
inactive: Potency [1] | Potency [2] | Potency [3] | outcome [4] | Potency [5] | outcome [6] | Potency [7] | Potency [8] | outcome [10]

O=c1n(CCO)c(=O)n(CCO)c(=O)n1CCO
inactive: Potency [1] | Potency [2] | Potency [3] | outcome [4] | Potency [5] | outcome [6] | Potency [8] | outcome [9] | outcome [10]

CC(C)(C)c1ccc(O)c(O)c1
active: Potency [1] 54.5 µM | Potency [2] 70.9 µM and 34.4 µM | Potency [5] 18 µM | Potency [7] 28.2 µM and 24.3 µM
inactive: Potency [3] | outcome [4] | outcome [6] | outcome [9]

O=C1CC2CC1C1CCCC21 (configuration not stated)
inactive: Potency [1] | Potency [2] | Potency [3] | outcome [4] | Potency [5] | outcome [6] | Potency [8] | outcome [9] | outcome [10]
